Assay results reported in PubChem BioAssay (NCATS).
Records with an inconclusive call do not appear. Unmarked numbers belong to inactive results. The source made the active and inactive calls. The call rests on the fitted dose curve; in most records, active means well fitted inhibition curve with a large enough effect; inconclusive means small, poorly fitted or top-dose-only effect; inactive means flat fitted curve, though single readings scatter.

Test system: SC27B
Assay: qHTS profiling for inhibitors of Plasmodium falciparum proliferation (AID 504749); further: nearly all actives have a fitted effect of over 60% in size;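 on activity, negative = inhibition: 0% = DMSO vehicle and full inhibition = artemisinin control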
Details: P. falciparum in erythrocytes, SYBR Green DNA, 72 h; series mostly up to 28.7 µM; activity, negative = inhibition: at the top concentration
Method in brief: (§1)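 Quantitative HTS: compounds pinned into medium, infected erythrocytes added (0.3% parasitemia, 2.5% hematocrit), 72 h culture at 37 C under 5% CO2. Saponin/Triton lysis with SYBR Green I, overnight RT, then fluorescence read.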
Potency means the concentration at half of the fitted maximal effect.

SMILES	Potency	activity, negative = inhibition
COc1cccc2c1C(=O)c1c(O)c3c(c(O)c1C2=O)C[C@@](O)(C(=O)CO)C[C@@H]3O[C@H]1C[C@H](N)[C@H](OC2CCCCO2)[C@H](C)O1 (stereo partly specified)	2820 nM (active)	
CCCCCCCCCCCC(CC1OC(=O)C1CCCCCC)OC(=O)C(CC(C)C)NC=O (stereo unspecified)	447 nM (active)	
CCC(C(=O)O)C1CCC(C)C(C(C)C(O)C(C)C(=O)C(CC)C2OC3(C=CC(O)[C@@]4(CC[C@](C)(C5CC[C@@](O)(CC)C(C)O5)O4)O3)C(C)CC2C)O1 (stereo partly specified)	794 nM (active)	
Nc1nc2c(c(=O)[nH]1)N(C=O)[C@H](CNc1ccc(C(=O)N[C@@H](CCC(=O)O)C(=O)O)cc1)CN2		-1.96% [at 12.8 µM]
COc1ccc([C@@H]2CNC(=O)C2)cc1OC1CCCC1		0.324% [at 12.8 µM]
OCC(O)C(O)C(O)CO (stereo unspecified)		-0.943%
COc1ccc2c(c1OC)C(=O)OC2[C@H]1c2c(cc3c(c2OC)OCO3)CCN1C (stereo partly specified)		-0.147%

Test system: TAB109
Assay: as above
Details: P. falciparum in erythrocytes, SYBR Green DNA, 72 h; series mostly up to 28.7 µM; activity, negative = inhibition: at the top concentration
Method in brief: as §1

SMILES	Potency	activity, negative = inhibition
COc1cccc2c1C(=O)c1c(O)c3c(c(O)c1C2=O)C[C@@](O)(C(=O)CO)C[C@@H]3O[C@H]1C[C@H](N)[C@H](OC2CCCCO2)[C@H](C)O1 (stereo partly specified)	2510 nM (active)	
CCCCCCCCCCCC(CC1OC(=O)C1CCCCCC)OC(=O)C(CC(C)C)NC=O (stereo unspecified)	794 nM (active)	
CCC(C(=O)O)C1CCC(C)C(C(C)C(O)C(C)C(=O)C(CC)C2OC3(C=CC(O)[C@@]4(CC[C@](C)(C5CC[C@@](O)(CC)C(C)O5)O4)O3)C(C)CC2C)O1 (stereo partly specified)	1000 nM (active)	
Nc1nc2c(c(=O)[nH]1)N(C=O)[C@H](CNc1ccc(C(=O)N[C@@H](CCC(=O)O)C(=O)O)cc1)CN2		7.68% [at 12.8 µM]
COc1ccc([C@@H]2CNC(=O)C2)cc1OC1CCCC1		1.18% [at 12.8 µM]
OCC(O)C(O)C(O)CO (stereo unspecified)		15.8%
COc1ccc2c(c1OC)C(=O)OC2[C@H]1c2c(cc3c(c2OC)OCO3)CCN1C (stereo partly specified)		2.08%

Test system: TAB113
Assay: as above
Details: P. falciparum in erythrocytes, SYBR Green DNA, 72 h; series mostly up to 28.7 µM; activity, negative = inhibition: at the top concentration
Method in brief: as §1

SMILES	Potency	activity, negative = inhibition
COc1cccc2c1C(=O)c1c(O)c3c(c(O)c1C2=O)C[C@@](O)(C(=O)CO)C[C@@H]3O[C@H]1C[C@H](N)[C@H](OC2CCCCO2)[C@H](C)O1 (stereo partly specified)	3550 nM (active)	
CCCCCCCCCCCC(CC1OC(=O)C1CCCCCC)OC(=O)C(CC(C)C)NC=O (stereo unspecified)	282 nM (active)	
CCC(C(=O)O)C1CCC(C)C(C(C)C(O)C(C)C(=O)C(CC)C2OC3(C=CC(O)[C@@]4(CC[C@](C)(C5CC[C@@](O)(CC)C(C)O5)O4)O3)C(C)CC2C)O1 (stereo partly specified)	891 nM (active)	
Nc1nc2c(c(=O)[nH]1)N(C=O)[C@H](CNc1ccc(C(=O)N[C@@H](CCC(=O)O)C(=O)O)cc1)CN2		-7.62% [at 12.8 µM]
COc1ccc([C@@H]2CNC(=O)C2)cc1OC1CCCC1		3.21% [at 12.8 µM]
OCC(O)C(O)C(O)CO (stereo unspecified)		1.89%
COc1ccc2c(c1OC)C(=O)OC2[C@H]1c2c(cc3c(c2OC)OCO3)CCN1C (stereo partly specified)		-0.44%
